Records with an inconclusive call do not appear. Values without a mark were called inactive. Calls come from the whole dose curve; as a rule, active = well fitted inhibition curve with a large enough effect; inconclusive = small, poorly fitted or top-dose-only effect; inactive = flat fitted curve, though single readings scatter.
The compounds below were run against Lysine-specific demethylase 5B (Homo sapiens) (UniProt Q9UGL1) (assay: Optimization screen for KDM5B Histone Demethylases FDH coupled qHTS against the LOPAC library (AID 1347166; note: 0% is about no effect)). Conditions: KDM5B demethylation, FDH-coupled NADH fluorescence (FDH is formaldehyde dehydrogenase); series mostly up to 57.5 µM; activity, negative = inhibition: at the top concentration.
Method in brief: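 KDM5BDeltaAP (200nM final) in 50mM HEPES pH 7.5, 0.01% Tween-20 was preincubated with compound for 10 min at room temperature. A substrate mix of 12.5uM H3K4Me3, 25uM a-ketoglutarate, ascorbate, Fe2+, NAD+ and formaldehyde dehydrogenase was then added. NADH fluorescence (340/450 nm) was read initially and after 30 min.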

Sequence of Lysine-specific demethylase 5B (Homo sapiens) (Q9UGL1 whole entry, looked up): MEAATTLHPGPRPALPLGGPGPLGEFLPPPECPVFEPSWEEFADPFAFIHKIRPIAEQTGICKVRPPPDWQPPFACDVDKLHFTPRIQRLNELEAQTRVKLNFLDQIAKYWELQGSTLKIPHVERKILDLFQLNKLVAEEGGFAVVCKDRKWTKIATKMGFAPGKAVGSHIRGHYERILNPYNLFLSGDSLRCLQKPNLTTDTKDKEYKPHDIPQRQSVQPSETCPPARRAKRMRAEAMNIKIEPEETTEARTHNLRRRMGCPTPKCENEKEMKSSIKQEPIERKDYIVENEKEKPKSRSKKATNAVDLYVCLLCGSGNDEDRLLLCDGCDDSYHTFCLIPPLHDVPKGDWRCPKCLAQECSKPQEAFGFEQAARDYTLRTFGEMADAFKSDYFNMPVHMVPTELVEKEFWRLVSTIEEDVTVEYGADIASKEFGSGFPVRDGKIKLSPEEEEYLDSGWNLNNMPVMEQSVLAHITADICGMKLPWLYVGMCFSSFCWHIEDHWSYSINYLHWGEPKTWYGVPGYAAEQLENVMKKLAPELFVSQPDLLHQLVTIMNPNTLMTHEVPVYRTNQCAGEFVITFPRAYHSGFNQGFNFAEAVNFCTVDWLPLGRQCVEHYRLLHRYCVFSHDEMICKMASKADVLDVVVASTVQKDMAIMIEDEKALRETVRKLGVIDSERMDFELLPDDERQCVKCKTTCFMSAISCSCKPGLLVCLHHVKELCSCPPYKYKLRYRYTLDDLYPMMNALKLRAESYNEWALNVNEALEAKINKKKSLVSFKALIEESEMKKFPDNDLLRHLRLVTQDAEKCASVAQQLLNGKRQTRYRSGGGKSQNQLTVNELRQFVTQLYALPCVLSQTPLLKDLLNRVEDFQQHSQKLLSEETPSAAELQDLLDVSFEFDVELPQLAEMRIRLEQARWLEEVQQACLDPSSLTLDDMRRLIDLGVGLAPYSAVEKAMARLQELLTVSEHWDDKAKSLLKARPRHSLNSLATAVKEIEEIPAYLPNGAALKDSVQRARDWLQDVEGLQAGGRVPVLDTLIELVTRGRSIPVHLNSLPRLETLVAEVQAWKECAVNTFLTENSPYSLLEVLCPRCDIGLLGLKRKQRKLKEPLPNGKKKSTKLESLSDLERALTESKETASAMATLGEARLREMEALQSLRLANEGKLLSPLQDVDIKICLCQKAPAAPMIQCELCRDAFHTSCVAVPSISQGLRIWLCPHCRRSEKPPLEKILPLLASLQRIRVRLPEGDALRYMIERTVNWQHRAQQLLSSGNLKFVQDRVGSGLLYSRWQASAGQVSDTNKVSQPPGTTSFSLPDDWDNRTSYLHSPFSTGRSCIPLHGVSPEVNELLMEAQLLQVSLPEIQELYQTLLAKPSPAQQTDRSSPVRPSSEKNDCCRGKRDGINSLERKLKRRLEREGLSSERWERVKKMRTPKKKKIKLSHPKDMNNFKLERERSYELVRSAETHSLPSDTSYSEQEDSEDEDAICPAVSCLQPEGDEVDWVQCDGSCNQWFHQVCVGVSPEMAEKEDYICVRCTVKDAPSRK

SMILES	activity, negative = inhibition
Cc1o[nH]c(=O)c1CC(N)C(=O)O (stereo not given)	-7.58%
CCCn1c(C)c(C(=O)c2ccc3ccccc3c2)c2ccccc21	-11.5%
N=C(N)c1ccc(CS(=O)(=O)F)cc1	-1.09%
C=CCN(C1=NCCN1)c1c(Cl)cccc1Cl	-4.1%
COc1ccc(OC)c(C(O)C(C)N)c1 (stereo not given)	0.484%
O=C1C=CC(=O)C=C1	3%
Ic1ccccc1CNC1C2CCN(CC2)C1C(c1ccccc1)c1ccccc1 (stereo not given)	-21.5%
Clc1cc(I)cc(Cl)c1NC1=NCCN1	-4.43%
CCn1cnc2c(Nc3cccc(Cl)c3)nc(N[C@@H]3CCCC[C@@H]3N)nc21	-10.7%
CC(N)c1cccc(Cl)c1Cl (stereo not given)	-6.5%
N[C@@]1(C(=O)O)CC[C@@H](C(=O)O)C1	-4.74%
C=CCN1C[C@@H](C)N([C@H](c2ccc(C(=O)N(CC)CC)cc2)c2cccc(OC)c2)C[C@@H]1C	-3.11%
COc1ccc(CNC(=O)/C=C/c2ccc3[nH]cc(CCN(C)C)c3c2)cc1	-15.2%
N#CCCN	-8.75%
Oc1ccc2c3c1O[C@H]1c4oc5ccccc5c4C[C@@]4(O)C(C2)N(CC2CC2)CCC314 (stereo not given in full)	-6.3%
C[Se]C[C@H](N)C(=O)O	9.44%
C[N+]1(C)C2CCC1CC(OC(=O)c1c[nH]c3ccccc13)C2 (stereo not given)	-18.2%
NC(CCCCCP(=O)(O)O)C(=O)O (stereo not given)	0.161%
C[N+]1(C)CCc2cc3c(cc2[C@H]1[C@@H]1OC(=O)c2c1ccc1c2OCO1)OCO3	-1.28%
C[C@@H]1O[C@@H](O[C@H]2C[C@@H](O)[C@]3(CO)[C@@H]4C(CC[C@]3(O)C2)[C@@]2(O)CC[C@H]([C@@H]3COC(=O)C3)[C@@]2(C)C[C@H]4O)[C@H](O)[C@H](O)[C@H]1O (stereo not given in full)	-4.15%
